# Test results taken from publication PMC5540273 (PLoS ONE, 2017).
# Where two headings read alike, the source gives them in different places.
# Tests used:
# FGFR1 = conditions: concentration: 1 μM, replicates: in singlicate; n = 1
# FGFR2 = conditions: concentration: 1 μM, replicates: in singlicate; n = 1
# FGFR3 = conditions: concentration: 1 μM, replicates: in singlicate; n = 1
# FGFR4 = conditions: concentration: 1 μM, replicates: in singlicate; n = 1
# FGR = conditions: concentration: 1 μM, replicates: in singlicate; n = 1
# FLT1 = conditions: concentration: 1 μM, replicates: in singlicate; n = 1
# FLT3-autoinhibited = conditions: concentration: 1 μM, replicates: in singlicate; n = 1
# FLT3 = conditions: concentration: 1 μM, replicates: in singlicate; n = 1
# FLT4 = conditions: concentration: 1 μM, replicates: in singlicate; n = 1
# FRK = conditions: concentration: 1 μM, replicates: in singlicate; n = 1
# FYN = conditions: concentration: 1 μM, replicates: in singlicate; n = 1
# GAK = conditions: concentration: 1 μM, replicates: in singlicate; n = 1
# GCN2(Kin.Dom.2,S808G) = tested on: T1, GCN2(Kin.Dom.2,S808G); conditions: concentration: 1 μM, replicates: in singlicate; n = 1
# T1 construct: gene EIF2AK4
# GRK1 = conditions: concentration: 1 μM, replicates: in singlicate; n = 1
# GRK2 = tested on: T2, GRK2; conditions: concentration: 1 μM, replicates: in singlicate; n = 1
# T2 construct: gene ADRBK1
# GRK3 = tested on: T3, GRK3; conditions: concentration: 1 μM, replicates: in singlicate; n = 1
# T3 construct: gene ADRBK2
# GRK4 = conditions: concentration: 1 μM, replicates: in singlicate; n = 1
# GRK7 = conditions: concentration: 1 μM, replicates: in singlicate; n = 1
# GSK3A = conditions: n = 1
# GSK3B = conditions: n = 1
# [1] = concentration: 1 μM, replicates: in singlicate
# 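Further: KINOMEscan kinase panel screen.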
compound,measurement,setting,value
c1ccc(-c2cnc3nccnn23)cc1 [AH20685],%Inh,FGFR1,0%
same,%Inh,FGFR2,0%
same,%Inh,FGFR3,0%
same,%Inh,FGFR4,0%
same,%Inh,FGR,10%
same,%Inh,FLT1,0%
same,%Inh,FLT3-autoinhibited,0%
same,%Inh,FLT3,43%
same,%Inh,FLT4,0%
same,%Inh,FRK,18%
same,%Inh,FYN,50%
same,%Inh,GAK,0%
same,%Inh,"GCN2(Kin.Dom.2,S808G)",42%
same,%Inh,GRK1,0%
same,%Inh,GRK2,0%
same,%Inh,GRK3,13%
same,%Inh,GRK4,0%
same,%Inh,GRK7,0%
same,%Inh,GSK3A; [1],0%
same,%Inh,GSK3B; [1],0%
Cl.NC(=O)c1cccc(Nc2nccc(Nc3ccc(Oc4c(Cl)cccc4Cl)c(Cl)c3)n2)c1 [GW659009],%Inh,FGFR1,0%
same,%Inh,FGFR2,0%
same,%Inh,FGFR3,0%
same,%Inh,FGFR4,0%
same,%Inh,FGR,31%
same,%Inh,FLT1,0%
same,%Inh,FLT3-autoinhibited,12%
same,%Inh,FLT3,33%
same,%Inh,FLT4,0%
same,%Inh,FRK,7%
same,%Inh,FYN,66%
same,%Inh,GAK,59%
same,%Inh,"GCN2(Kin.Dom.2,S808G)",0%
same,%Inh,GRK1,0%
same,%Inh,GRK2,0%
same,%Inh,GRK3,39%
same,%Inh,GRK4,4%
same,%Inh,GRK7,0%
same,%Inh,GSK3A; [1],0%
same,%Inh,GSK3B; [1],0%
CCn1c(-c2nonc2N)nc2c(C#CC(C)(C)O)ncc(OCCCCN)c21.O=C(O)C(F)(F)F.O=C(O)C(F)(F)F [GSK507274],%Inh,FGFR1,0%
same,%Inh,FGFR2,60%
same,%Inh,FGFR3,5%
same,%Inh,FGFR4,9%
same,%Inh,FGR,33%
same,%Inh,FLT1,23%
same,%Inh,FLT3-autoinhibited,0%
same,%Inh,FLT3,0%
same,%Inh,FLT4,15%
same,%Inh,FRK,26%
same,%Inh,FYN,0%
same,%Inh,GAK,41%
same,%Inh,"GCN2(Kin.Dom.2,S808G)",13%
same,%Inh,GRK1,65%
same,%Inh,GRK2,0%
same,%Inh,GRK3,44%
same,%Inh,GRK4,21%
same,%Inh,GRK7,75%
same,%Inh,GSK3A; 1 µM,78%
same,%Inh,GSK3B; 1 µM,100%
O=c1[nH]cc(-c2ccc(N3CCOCC3)cc2)c2sc(-c3cn[nH]c3)cc12 [GSK2276055],%Inh,FGFR1,0%
same,%Inh,FGFR2,0%
same,%Inh,FGFR3,21%
same,%Inh,FGFR4,0%
same,%Inh,FGR,0%
same,%Inh,FLT1,0%
same,%Inh,FLT3-autoinhibited,11%
same,%Inh,FLT3,0%
same,%Inh,FLT4,0%
same,%Inh,FRK,0%
same,%Inh,FYN,31%
same,%Inh,GAK,34%
same,%Inh,"GCN2(Kin.Dom.2,S808G)",0%
same,%Inh,GRK1,14%
same,%Inh,GRK2,9%
same,%Inh,GRK3,0%
same,%Inh,GRK4,0%
same,%Inh,GRK7,0%
same,%Inh,GSK3A; [1],97.7%
same,%Inh,GSK3B; [1],77%
COc1ccc(CNC(=O)NC2CCN(c3ccnc(Nc4ccc(F)cc4)n3)CC2)cc1 [GSK1379788],%Inh,FGFR1,0%
same,%Inh,FGFR2,0%
same,%Inh,FGFR3,8%
same,%Inh,FGFR4,0%
same,%Inh,FGR,19%
same,%Inh,FLT1,16%
same,%Inh,FLT3-autoinhibited,0%
same,%Inh,FLT3,0%
same,%Inh,FLT4,0%
same,%Inh,FRK,0%
same,%Inh,FYN,8%
same,%Inh,GAK,0%
same,%Inh,"GCN2(Kin.Dom.2,S808G)",0%
same,%Inh,GRK1,0%
same,%Inh,GRK2,0%
same,%Inh,GRK3,57%
same,%Inh,GRK4,0%
same,%Inh,GRK7,0%
same,%Inh,GSK3A; [1],2%
same,%Inh,GSK3B; [1],0%
Cl.c1ccc(-c2ccc3c(Nc4ccc5[nH]ncc5c4)ccnc3c2)nc1 [GW440137],%Inh,FGFR1,14%
same,%Inh,FGFR2,0%
same,%Inh,FGFR3,11%
same,%Inh,FGFR4,0%
same,%Inh,FGR,30%
same,%Inh,FLT1,62%
same,%Inh,FLT3-autoinhibited,2%
same,%Inh,FLT3,0%
same,%Inh,FLT4,39%
same,%Inh,FRK,0%
same,%Inh,FYN,50%
same,%Inh,GAK,68%
same,%Inh,"GCN2(Kin.Dom.2,S808G)",0%
same,%Inh,GRK1,0%
same,%Inh,GRK2,0%
same,%Inh,GRK3,22%
same,%Inh,GRK4,0%
same,%Inh,GRK7,0%
same,%Inh,GSK3A; [1],16%
same,%Inh,GSK3B; [1],17%
O=C(Nc1cccc(-c2nn3ncccc3c2-c2ccnc(Nc3ccccc3)n2)c1)c1c(F)cccc1F [GSK198271],%Inh,FGFR1,0%
same,%Inh,FGFR2,7%
same,%Inh,FGFR3,3%
same,%Inh,FGFR4,14%
same,%Inh,FGR,97.2%
same,%Inh,FLT1,98.4%
same,%Inh,FLT3-autoinhibited,0%
same,%Inh,FLT3,72%
same,%Inh,FLT4,77%
same,%Inh,FRK,89%
same,%Inh,FYN,85%
same,%Inh,GAK,31%
same,%Inh,"GCN2(Kin.Dom.2,S808G)",33%
same,%Inh,GRK1,0%
same,%Inh,GRK2,0%
same,%Inh,GRK3,0%
same,%Inh,GRK4,1%
same,%Inh,GRK7,0%
same,%Inh,GSK3A; [1],16%
same,%Inh,GSK3B; [1],14%
CC(=O)N1CCN(c2ccc(Nc3nccc(-c4sc(C(C)C)nc4-c4cccc(NS(=O)(=O)c5cccc(Cl)c5)c4)n3)cn2)CC1 [GSK1660437],%Inh,FGFR1,20%
same,%Inh,FGFR2,0%
same,%Inh,FGFR3,7%
same,%Inh,FGFR4,0%
same,%Inh,FGR,78%
same,%Inh,FLT1,81%
same,%Inh,FLT3-autoinhibited,9%
same,%Inh,FLT3,33%
same,%Inh,FLT4,82%
same,%Inh,FRK,70%
same,%Inh,FYN,73%
same,%Inh,GAK,90.9%
same,%Inh,"GCN2(Kin.Dom.2,S808G)",100%
same,%Inh,GRK1,0%
same,%Inh,GRK2,12%
same,%Inh,GRK3,0%
same,%Inh,GRK4,30%
same,%Inh,GRK7,0%
same,%Inh,GSK3A; [1],12%
same,%Inh,GSK3B; [1],10%
CSc1cccc2c(-c3ccncn3)c(-c3ccc(F)cc3)nn12 [GW514786],%Inh,FGFR1,0%
same,%Inh,FGFR2,0%
same,%Inh,FGFR3,4%
same,%Inh,FGFR4,7%
same,%Inh,FGR,10%
same,%Inh,FLT1,19%
same,%Inh,FLT3-autoinhibited,0%
same,%Inh,FLT3,5%
same,%Inh,FLT4,0%
same,%Inh,FRK,9%
same,%Inh,FYN,17%
same,%Inh,GAK,76%
same,%Inh,"GCN2(Kin.Dom.2,S808G)",0%
same,%Inh,GRK1,6%
same,%Inh,GRK2,7%
same,%Inh,GRK3,35%
same,%Inh,GRK4,100%
same,%Inh,GRK7,0%
same,%Inh,GSK3A; [1],5%
same,%Inh,GSK3B; [1],9%
CN(C)S(=O)(=O)c1cc(-c2ccc3nccc(-c4cccc(S(N)(=O)=O)c4)c3c2)cnc1N [GSK1669921],%Inh,FGFR1,0%
same,%Inh,FGFR2,22%
same,%Inh,FGFR3,26%
same,%Inh,FGFR4,13%
same,%Inh,FGR,22%
same,%Inh,FLT1,25%
same,%Inh,FLT3-autoinhibited,19%
same,%Inh,FLT3,1%
same,%Inh,FLT4,1%
same,%Inh,FRK,7%
same,%Inh,FYN,28%
same,%Inh,GAK,28%
same,%Inh,"GCN2(Kin.Dom.2,S808G)",0%
same,%Inh,GRK1,5%
same,%Inh,GRK2,0%
same,%Inh,GRK3,0%
same,%Inh,GRK4,12%
same,%Inh,GRK7,8%
same,%Inh,GSK3A; [1],0%
same,%Inh,GSK3B; [1],3%
